Screens (PubChem BioAssay)
HIV TAR-Tat: TAR RNA-Tat peptide displacers, HIV-1, primary screen, biochemical, FRET, FAM/TAMRA-labeled Tat; HIV-1 TAR RNA, Tat peptide displacement FRET; hits give high values; z-score (no concentration beside the values); hit rate 0.6% among 100,000; AID 1259389, 2018; active = z-score of 3 or more in at least 2 runs
CDC25B-CDK2 inh: primary biochemical HTRF screen for blockers of M-phase inducer phosphatase 2 binding to CDK2/cyclin A | P30305+P24941 | z-score (concentration not given with the values) | HTRF CDC25B-CDK2/CyclinA binding, anti-His/anti-Flag; hits give high values | hit rate 0.72% among 94,000; in the data active = z-score above about 3.2
Of the large screens only hits and unclear results are named; the others gave an inactive call. Shown are actives, neighbours in structure and some others; about 0.9% of the full set was active somewhere.

COC(=O)c1ccc(N2CSC3=C(C#N)C(c4ccc(F)cc4)CC(=O)N3C2)cc1 (stereo not given)	CDC25B-CDK2 inh 6.56
Nc1ccc(C(=O)O)c(O)c1 (tested in a mixture with another compound)	HIV TAR-Tat 16.1 (no result: CDC25B-CDK2 inh)
Cc1ccc(CN(C(=O)c2oc3cc(C)c(Cl)cc3c2C)C2CCS(=O)(=O)C2)o1 (stereo not given)	none
Cc1c(-c2nc(-c3ccccc3F)no2)nnn1-c1ccc(Br)cc1	none (no result: CDC25B-CDK2 inh)
Cc1ncc(CO)c(CNc2cccc(Cl)c2C)c1O	none (no result: CDC25B-CDK2 inh)
Cc1nc(-c2cccs2)c(CC(=O)Nc2ccc(N3CCCC3)cc2)s1	CDC25B-CDK2 inh 12
CSc1ccc(C2CC(=O)N3CN(C)CSC3=C2C#N)cc1 (stereo not given)	none
O=C(NCCN1CCCC1)C1=Cc2sc3c(c2CS1)CCCC3	none (no result: CDC25B-CDK2 inh)
CCC(CC)C(=O)Nc1ccc2nc(NS(C)(=O)=O)sc2c1	none (no result: CDC25B-CDK2 inh)
CC1CSc2ccc(S(=O)(=O)NC(C)(C)C)cc2NC1=O (stereo not given)	none (no result: CDC25B-CDK2 inh)
CC(=O)Nc1nc2c(s1)Cc1ccccc1-2	CDC25B-CDK2 inh 18.5 (no result: HIV TAR-Tat)
O=C(O)Cn1ncc2c1-c1ccoc1CC2	CDC25B-CDK2 inh 11
CCn1c2ccccc2c2cc(CN3CCN(Cc4ccc(SC)cc4)CC3)ccc21	CDC25B-CDK2 inh 10.7 (no result: HIV TAR-Tat)
COC(=O)c1ccc(Nc2nncc(=O)[nH]2)cc1	CDC25B-CDK2 inh 6.3
COCCN(CCS(=O)(=O)N1CCNCC1)S(=O)(=O)c1ccc(Cl)cc1	none (no result: CDC25B-CDK2 inh)
Fc1ccc(OCCSc2nc3ncccc3[nH]2)cc1	none (no result: CDC25B-CDK2 inh)
COCCn1c(SCc2ccc(C)cc2)nnc1-c1c[nH]c2ccccc12	none (no result: HIV TAR-Tat)
O=C(CCC(=O)N1CCSc2ccccc21)NCc1ccco1	none (no result: CDC25B-CDK2 inh)
O=C(Nc1nnc2n1CCS2)c1cccs1	none (no result: CDC25B-CDK2 inh)
Cc1ccc(N2CSC3=C(C#N)C(c4cccs4)CC(=O)N3C2)cc1 (stereo not given)	CDC25B-CDK2 inh 4.1
O=C(Nc1ccccc1)Nn1cnnc1	none (no result: HIV TAR-Tat)
O=C(Nc1ccc2nc3c4ccccc4c4ccccc4c3nc2c1)N(CCO)c1ccccc1	none (no result: HIV TAR-Tat)
CN(C)CCCNc1cc(N2CCN(c3ccccn3)CC2)c2noc3c2c1C(=O)c1ccccc1-3	HIV TAR-Tat 7.24
COc1ccc(C2CC(=O)N3CN(c4ccc(C)c(C)c4)CSC3=C2C#N)c(OC)c1 (stereo not given)	CDC25B-CDK2 inh 3.69
Cc1c(C(=O)O)sc2ncnc(NC(C)C)c12	none (no result: CDC25B-CDK2 inh)
O=C(NCCCO)Nc1ccc2nc(-c3ccccc3)c(-c3ccccc3)nc2c1	none (no result: HIV TAR-Tat)
CC(C)CC(=O)N[C@H](C(=O)N[C@H](C(=O)N[C@@H](CC(C)C)[C@@H](O)CC(=O)N[C@@H](C)C(=O)N[C@@H](CC(C)C)[C@@H](O)CC(=O)O)C(C)C)C(C)C	HIV TAR-Tat 19 (no result: CDC25B-CDK2 inh)
CCCCOC(=O)COc1ccc2c(=O)c(Oc3cc(C)ccc3C)coc2c1	none (no result: HIV TAR-Tat)
O=C(O)c1cc(O)ccc1O	none (no result: CDC25B-CDK2 inh)
O=C(Cn1cnc2c(nc3n2CCCCC3)c1=O)NCCCN1CCN(c2ccc(F)cc2)CC1	none (no result: CDC25B-CDK2 inh)
O=C(/C=C/c1ccco1)Nc1ccc(C(=O)O)cc1NC(=O)/C=C/c1ccco1	CDC25B-CDK2 inh 17 (no result: HIV TAR-Tat)
Cc1ccc2[nH]c3c(=O)n(CCN4CCCCC4C)cnc3c2c1 (stereo not given)	none
CCCCOC(=O)c1c(N)n(-c2ccc(OC)cc2)c2nc3ccccc3nc12	CDC25B-CDK2 inh 11
COc1ccc(C2CC(=O)N3CN(c4ccccc4)CSC3=C2C#N)c(OC)c1 (stereo not given)	CDC25B-CDK2 inh 5.22
Cc1ccc(S(=O)(=O)NCc2cn3ccsc3n2)cc1	none (no result: HIV TAR-Tat)
N#CC1=C2SCN(Cc3ccco3)CN2C(=O)CC1c1cccc(OCc2ccccc2)c1 (stereo not given)	CDC25B-CDK2 inh 3.42
CN1CCN(c2cc(NCCO)c3c4c(onc24)-c2ccccc2C3=O)CC1	HIV TAR-Tat 8.99
Cc1nc2nc(-c3ccccc3)cc(=O)n2[nH]1	none
COc1ccccc1-c1cc(C(=O)O)c2ccccc2n1	none
CCOc1ccc(C2/C(=C(/O)c3ccc(C)cc3)C(=O)C(=O)N2c2cccnc2)cc1 (stereo not given)	none
CCCN[C@H]1CS(=O)(=O)C[C@@H]1S(=O)(=O)c1ccc(F)c(C)c1	none
Cc1ccc(Nc2nc(NCCC(C)C)nc3c2cnn3C)c(C)c1	none (no result: CDC25B-CDK2 inh)
CCCCN1COc2c(cc(Cl)c3cccnc23)C1	CDC25B-CDK2 inh 17
CCOc1cc(C2CC(=O)Nc3nc(SC)[nH]c(=O)c32)ccc1O (stereo not given)	none
COc1ccc2c(c1)Cc1sc(NC(=O)c3ccc(OC)c(OC)c3)nc1-2	CDC25B-CDK2 inh 18.7
Cc1occc1-c1nnc(SCC(=O)c2ccc(Cl)cc2)o1	none
CS(=O)(=O)Nc1nc2ccc(NC(=O)Cc3cccs3)cc2s1	HIV TAR-Tat 16.1 (no result: CDC25B-CDK2 inh)
Nc1nonc1C(=O)NCCNC(=O)COc1ccccc1	none
Cc1[nH]ccc2c1[nH]c1cc(=O)ccc12	HIV TAR-Tat 22 (no result: CDC25B-CDK2 inh)
CSc1cccc(NC(=O)CSc2nc(-c3ccc(Cl)cc3)nc3cc(=O)[nH]n23)c1	HIV TAR-Tat 18 (no result: CDC25B-CDK2 inh)
COc1ccc(Cc2nc3c4cnn(-c5nc6ccccc6s5)c4ncn3n2)cc1OC	none
CNC(=O)c1c(NC(=O)COc2ccc(Cl)cc2)sc2c1CCC2	none (no result: CDC25B-CDK2 inh)
O=c1cc(CSc2ccc(Cl)cc2)[nH]c2[nH]n(-c3ccccc3)c(=O)c12	HIV TAR-Tat 4.6
CCN1C(=O)C2(c3ccccc31)C(C(=O)Nc1cccc(SC)c1)CC1CSCN12 (stereo not given)	HIV TAR-Tat 20 (no result: CDC25B-CDK2 inh)
CCc1ccc(OCCSc2nc(-c3cccs3)nc3cc(=O)[nH]n23)cc1	none (no result: CDC25B-CDK2 inh)
COc1ccc(S(=O)(=O)N2CCN(c3cc(N4CCCCC4)nc(C)n3)CC2)cc1C	none
COc1ccc(-c2nn3c(C(C)C)nnc3s2)cc1	none
CN1CCN(CCCNC(=O)c2noc3c2CCc2sccc2-3)CC1	none (no result: CDC25B-CDK2 inh)
CCOC(=O)N/N=C(\C)CNC(C)=O	none (no result: HIV TAR-Tat)
CCOC(=O)Cn1nc(-c2ccc(C)c(S(=O)(=O)N3CCCC3)c2)ccc1=O	none
Clc1cccc(-c2nnc3sc(-c4ccco4)nn23)c1	none
COc1cc2c3c(c1OC)C1(C=CC(=O)C=C1)CC3N(C)CC2 (stereo not given)	CDC25B-CDK2 inh 8.3
CSc1ccc(C2CC(=O)N3CN(c4ccc(C)cc4)CSC3=C2C#N)cc1 (stereo not given)	CDC25B-CDK2 inh 5.5
CC1=NN(c2ccccc2)C(=O)/C1=C1/C(=O)N(c2ccccc2)N=C1C	none (no result: HIV TAR-Tat)
Cc1ccc(NC(=O)NC(C)c2c(-n3cccc3)sc3c2CCCC3)cc1 (stereo not given)	none
O=c1[nH]c(-c2ccc(O)cc2)nc2sc3c(c12)CCCC3	none (no result: HIV TAR-Tat)
CSc1cccc(NC(=O)C2CC3CSCN3C23C(=O)N(C)c2ccccc23)c1 (stereo not given)	none (no result: CDC25B-CDK2 inh)
CN(Cc1ccccc1)C(=O)CSc1nc(-c2ccc3c(c2)OCO3)nc2cc(=O)[nH]n12	HIV TAR-Tat 26 (no result: CDC25B-CDK2 inh)
CCOC(=O)CSc1ccc([N+](=O)[O-])cc1Cl	none (no result: HIV TAR-Tat)
CCc1cc2c(N3CCC(C(=O)NCc4cccs4)CC3)ncnc2s1	none (no result: CDC25B-CDK2 inh)
Cc1csc2nc(CSc3nnc(-c4ccccc4)o3)cn12	none (no result: CDC25B-CDK2 inh)
O=C1CC(c2ccc(Br)cc2)N=C(NC(=O)c2cccnc2)N1 (stereo not given)	none (no result: CDC25B-CDK2 inh)
Brc1ccc(CNc2n[nH]c(-c3ccco3)n2)cc1	none
Cc1cn2c(=O)cc(COC(=O)COc3ccccc3Cl)nc2s1	none (no result: CDC25B-CDK2 inh)
